Bioassay records as filed in PubChem.
In the library only some 19% were active in any assay of this set; here they are far more common.
HepG2 viability – counter-screen for TGF-b inhibitors: cytotoxicity in HepG2 cells; HepG2 CAGA-GFP viability, ATP luminescence, 18 h; Potency, µM (titrated, usually from 46.1 µM), for inactives: at the highest dose activity change, negative = cytotoxicity, usual class: cytotoxic; actives 0.76% (n = 410,000); AID 588856; further: potency means the concentration at half of the fitted maximal effect
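CellTiter-Glo luminescence gave cytotoxicity after 18 hours at 37 degrees C. The cells were HepG2 CAGA-GFP in 1% FBS DMEM, stimulated with 500 pg/mL TGF-beta after compound addition. %Activity was normalised to no-cell wells (complete cell-killing) and DMSO (no toxicity), and curves were fitted and classified.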
TDP1 cell CPT – DT40-hTDP1 cell growth loss with CPT. AID 686979. chicken DT40 Tdp1-/-;hTDP1 cells + 20 nM CPT, ATP luminescence, 48 h. Potency, µM (series often up to 46.2 µM), without a hit: top-dose activity change, negative = growth inhibition, actives largely listed as inhibitors. actives 12% (n = 420,000); further: potency means the concentration at half of the fitted maximal effect; on the % scale 0 is the no-effect control and ±100 the full control effect; nearly all actives have a fitted effect of over 55% in size
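Cell growth measured by CellTiter-Glo luminescence after a minimum 48 h, 37 C compound exposure with 20 nM CPT in Tdp1-knockout DT40 cells stably expressing hTDP1, seeded 400/well; qHTS titration format.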
IL1B secr inh – inflammasome signaling inhibition, IL-1 beta readout. THP-1 LPS/ATP IL-1B secretion, AlphaLISA, 16 h; stronger effect = lower value. actives 4.7% (n = 360,000). AID 743279. activity change, % at 57.5 µM; in the data active means activity change below about -50%; inconclusive means mostly about -30% to -49%; further: on the % scale 0 is the no-effect control and ±100 the full control effect
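THP-1 cells pretreated 1 hr with compounds (up to 57.5 uM final), then stimulated with LPS (250 ng/mL final) plus ATP (1.25 mM final); secreted IL-1B measured by AlphaLISA after 16 hr, decreased signal indicating inhibition.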
TGFb SMAD3 inh – inhibitors of TGF-b signaling. HepG2 CAGA-GFP TGF-b/SMAD3 reporter, GFP fluorescence, 18 h; TGF-beta stimulated, 500 pg/mL final. Potency, µM (series often up to 46.1 µM), for inactives: at the top dose activity, negative = inhibition, most hits filed as inhibitors. actives 1.2% (n = 410,000); further: potency means the concentration at half of the fitted maximal effect; on the % scale 0 is the no-effect control and ±100 the full control effect; nearly all actives have a fitted effect of over 65% in size
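Inhibition was scored as loss of TGF-beta-induced (500 pg/mL final, 18 hours, 37 degrees C) GFP in HEPG2 cells carrying a CAGA-GFP reporter, in DMEM with 1% FBS. Well GFP was summed per cell; Activity was normalised to unstimulated and stimulated DMSO wells, then concentration-response fitting.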
TDP1 inh – inhibitors of human tyrosyl-DNA phosphodiesterase TDP1; Q9NUW8; recombinant TDP1, AlphaScreen DNA substrate cleavage; Potency, µM (highest dose often 130 µM), for inactives: at the highest dose activity change, negative = inhibition, actives largely listed as inhibitors; actives 0.28% (n = 350,000); AID 485290; further: potency means the concentration at half of the fitted maximal effect; on the % scale 0 is the no-effect control and ±100 the full control effect; nearly all actives have a fitted effect of over 40% in size
Target sequence (Q9NUW8 whole entry, looked up): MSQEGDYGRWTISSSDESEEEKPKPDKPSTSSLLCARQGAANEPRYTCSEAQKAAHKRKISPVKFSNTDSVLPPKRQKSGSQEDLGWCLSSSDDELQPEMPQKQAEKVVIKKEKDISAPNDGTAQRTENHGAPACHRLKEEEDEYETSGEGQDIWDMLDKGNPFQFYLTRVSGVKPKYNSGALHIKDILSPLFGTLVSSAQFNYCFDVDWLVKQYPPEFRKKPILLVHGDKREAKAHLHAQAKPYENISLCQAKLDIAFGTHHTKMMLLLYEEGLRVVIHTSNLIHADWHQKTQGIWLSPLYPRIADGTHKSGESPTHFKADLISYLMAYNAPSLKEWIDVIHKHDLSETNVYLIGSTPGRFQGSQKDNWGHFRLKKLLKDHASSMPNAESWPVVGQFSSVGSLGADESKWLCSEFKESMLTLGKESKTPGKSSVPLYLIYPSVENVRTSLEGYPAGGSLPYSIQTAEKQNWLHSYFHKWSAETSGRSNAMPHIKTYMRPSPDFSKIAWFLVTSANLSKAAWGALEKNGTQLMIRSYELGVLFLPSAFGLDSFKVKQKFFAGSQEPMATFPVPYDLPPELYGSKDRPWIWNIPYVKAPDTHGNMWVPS
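AlphaScreen read-out: signal falls as enzyme removes the 3' tyrosine-FITC from a 5'-biotinylated DNA oligo (15 nM, 5 min, RT). Enzyme was E. coli-made recombinant Tdp1 at 1 nM, exposed to compound for 15 min beforehand; beads 10 ug/ml, 10 min.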
DT40 TDP1 no CPT – qHTS for Inhibitors of human tyrosyl-DNA phosphodiesterase 1 (TDP1): qHTS in cells in absence of CPT. DT40 Tdp1-/- hTDP1 cells, no CPT, ATP luminescence, 48 h. Potency, µM (top dose mostly 46.2 µM), without a hit: top-dose activity change, negative = growth inhibition, actives largely listed as inhibitors. actives 15% (n = 420,000); further: potency means the concentration at half of the fitted maximal effect; on the % scale 0 is the no-effect control and ±100 the full control effect; nearly all actives have a fitted effect of over 55% in size
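Chicken DT40 Tdp1-/- cells complemented with human TDP1, screened without camptothecin (DMSO vehicle only), 400 cells/well. Compounds pin-transferred, cells incubated at 37 °C for at least 48 hr. Growth read as ATP-dependent luminescence (CellTiter-Glo, 30 min at RT).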
* = called active by the depositor; ? = inconclusive; / = no result given; ! = a repeat was not active. Unless noted, the call rests on the fitted dose curve; in most records, active means well fitted curve in the direction sought with a large enough effect; inconclusive means small, poorly fitted or top-dose-only effect, or another doubt; inactive means no such curve, though single readings can be large; an effect the other way counts as inactive or inconclusive.

SMILES | HepG2 viability | TDP1 cell CPT | IL1B secr inh | TGFb SMAD3 inh | TDP1 inh | DT40 TDP1 no CPT
O=[N+]([O-])c1cc2c(cc1/C=N\NS(=O)(=O)c1ccccc1)OCO2 | 6% | 9.2µM* | -12 | 1% | 3% | ?
Cc1cc(C(=O)CCl)c(C)n1-c1cccc(S(=O)(=O)N2CCOCC2)c1 | -109% | 1.3µM* | -102* | ? | 5% | 2.3µM*
O=C(C1CCN(c2nc3ccccc3[nH]2)CC1)N1CCN(c2ccccc2)CC1 | -1% | ? | / | 1% | 5% | ?
COc1cccc(C#Cc2ccc3c(c2)O[C@H](CN(C)S(=O)(=O)c2ccccc2F)[C@H](C)CN([C@H](C)CO)S3(=O)=O)c1 | -11% | -30% | 1 | -1% | / | ?
Cc1cccc(NC(=O)CSc2nc3ccccc3nc2N2CC(C)OC(C)C2)c1 (stereo not drawn) | 8% | ? | 7 | ? | / | ?
Cc1ccc(NC(=O)NCC2CCN(Cc3cccc(Cl)c3)CC2)cc1Cl | 13µM*! | ? | -100* | ? | 3% | 16µM*
CCOC(=O)C1=C(C)N=c2s/c(=C/c3ccc(OCC(=O)O)cc3)c(=O)n2C1c1cc(OC)c(OC)c(OC)c1 (stereo not drawn) | -11% | 0% | -9 | 10% | / | -2%
CCn1c(SCC(=O)Nc2nc(C)cs2)nnc1-c1ccncc1 | -6% | -5% | 20 | 3% | / | 4%
O=C(COC(=O)CCC(=O)c1ccc(F)cc1)Nc1cccc(S(=O)(=O)N2CCOCC2)c1 | -1% | -19% | 4 | -1% | -1% | 1%
O=C(Cc1ccc(Cl)cc1)Nc1cccc(S(=O)(=O)Nc2ccccc2F)c1 | -15% | -7% | -12 | ? | 4% | ?
COCCn1c(CN2CCN(c3ccc(OC)cc3)CC2)nc2c1c(=O)n(C)c(=O)n2C | -4% | ? | 13 | -13% | -4% | ?
O=C(NNC(=S)NC(=O)c1cccc([N+](=O)[O-])c1)c1ccc(Br)cc1 | -11% | 16µM* | 73 | -16% | / | 21µM*
O=C(NN=Cc1ccccc1O)C1CC1 | 2% | 5.8µM* | -1 | 0% | / | 10µM*
COc1ccc(NC(=O)c2oc3ccccc3c2NC(=O)c2cc3ccccc3o2)cc1 | -12% | ? | / | ? | 6% | 4.1µM*
Cn1cc(C(=O)[C@@H]2CCc3nc[nH]c3C2)c2ccccc21 | / | -11% | / | / | / | -19%
CCOc1ccccc1NC(=O)C(=O)/C=C(\O)c1cc(OC)ccc1OC | -13% | 5.8µM* | 76 | 1% | 5% | 5.2µM*
CSc1ccc(S(=O)(=O)Nc2c(C)n(C)n(-c3ccccc3)c2=O)cc1 | 1% | 0% | ? | 8% | / | 10%
CC(OC(=O)CCc1ccccc1)C(=O)Nc1ncc(Cl)cc1Cl (stereo not drawn) | 4% | 9% | 2 | 0% | -1% | 14%
O=C(CN(c1cccc(C(F)(F)F)c1)S(=O)(=O)c1ccc(Cl)c([N+](=O)[O-])c1)NCc1ccccc1Cl | -59% | 16µM* | -100* | ? | 8% | 16µM*
c1ccc(Cc2nn3c(COc4ccccc4)nnc3s2)cc1 | -20% | ? | -6 | -1% | -3% | 18µM*
Cc1ccc(C(=O)CSc2nnc3c4ccccc4nc(C(C)(C)C)n23)cc1 | -7% | ? | -13 | 0% | 0% | 12µM*
